About 7,900 targets were measured; listed, in parts, are those with a hit and a random draw of the rest. About 0.6% of all pairs of compound and target were hits. A number with no mark means an inactive call.
Legend:
Test in all cases: log2 fold change, soluble protein after heating vs DMSO (PISA); higher = thermal stabilisation; K562 cells, 10 uM, 30 min; active = over 0.2 and 3.5 SD of the protein, either way, in both replicates (recomputed)
[1] = compound: CC1=C(C=C(C=C1)NC(=O)C2=CC(=CC=C2)C(C)(C)C#N)NC3=CC4=C(C=C3)N=CN(C4=O)C
Outline: (§1)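 Values are thermal stability changes relative to control samples and are taken from duplicates. They are stated as log2 fold changes. Before quantification by TMTpro 16plex LC-MS/MS with equalised channel sums, K562 cells at 2×10^6 cells/mL were treated with 10 μM compound for 30 min, heated in aliquots for 3 min across 48°C-58°C, pooled, extracted in PBS with 0.5% NP-40 at 4°C, and centrifuged at 21,000xg for 90 min to give the soluble supernatant.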

[2] = compound: CC1=C(C=C(C=C1)NC(=O)C2=CC(=CC=C2)N(C)C)NC(=O)C3=CC=C(C=C3)O
Outline: as §1

[3] = compound: CC1=CC=C(C=C1)SC2=C3C=C(SC3=CN=C2)C(=O)N
Outline: as §1

[4] = compound: CC1=NC(=CC=C1)C2=C(N=C(N2)C(C)(C)C)C3=CC4=NC=CN=C4C=C3
Outline: as §1

Nexturastat A = compound: CCCCN(Cc1ccc(C(=O)NO)cc1)C(=O)Nc1ccccc1 [Nexturastat A]
Outline: as §1

vemurafenib = compound: CCCS(=O)(=O)Nc1ccc(F)c(C(=O)c2c[nH]c3ncc(-c4ccc(Cl)cc4)cc23)c1F [vemurafenib]
Outline: as §1

[5] = compound: CCCS(=O)(=O)Nc1ccc(F)c(C(=O)c2c[nH]c3ncc(Cl)cc23)c1F
Outline: as §1

[6] = compound: CCCc1cc(C)[nH]c(=O)c1CNC(=O)c1cc(-c2ccnc(N3CCN(C)CC3)c2)cc2c1cnn2C(C)C
Outline: as §1

givinostat = compound: CCN(CC)Cc1ccc2cc(COC(=O)Nc3ccc(C(=O)NO)cc3)ccc2c1 [givinostat]
Outline: as §1

barasertib = compound: CCN(CCCOc1ccc2c(Nc3cc(CC(=O)Nc4cccc(F)c4)[nH]n3)ncnc2c1)CCOP(=O)(O)O [barasertib]
Outline: as §1

[7] = compound: CC[C@@H]1C(=O)N(C)c2cnc(Nc3ccc(C(=O)NC4CCN(C)CC4)cc3OC)nc2N1C1CCCC1
Outline: as §1

volasertib = compound: CC[C@@H]1C(=O)N(C)c2cnc(Nc3ccc(C(=O)N[C@H]4CC[C@H](N5CCN(CC6CC6)CC5)CC4)cc3OC)nc2N1C(C)C [volasertib]
Outline: as §1

[8] = compound: CC[C@H](C)N1C=C(C2=C(C=C(C=C21)C3=CN=C(C=C3)N4CCNCC4)C(=O)NCC5=C(C=C(NC5=O)C)C)C
Outline: as §1

epoxomicin = compound: CC[C@H](C)[C@@H](C(=O)N[C@@H]([C@@H](C)O)C(=O)N[C@@H](CC(C)C)C(=O)[C@]1(CO1)C)NC(=O)[C@H]([C@@H](C)CC)N(C)C(=O)C [epoxomicin]
Outline: as §1

[9] = compound: CCn1c(C(=O)N(C2CC2)C2CC2)cc2c3c(ncn3C)c(Nc3cc(C)n(C)n3)nc21
Outline: as §1

[10] = compound: CCn1cc(-c2ccnc3[nH]c(-c4cccc(CN(C)C)c4)cc23)c(-c2ccc(NC(=O)N(C)C)cc2)n1
Outline: as §1

[11] = compound: CN(C)CC(=O)Nc1ccc2[nH]c(=O)c3ccccc3c2c1
Outline: as §1

rosiglitazone = compound: CN(CCOC1=CC=C(C=C1)C[C@H]2C(=O)NC(=O)S2)C3=CC=CC=N3 (racemic) [rosiglitazone]
Outline: as §1

[12] = compound: CN1C2=C(C3=C1C(=O)N(N=C3)CC4=CC(=CC=C4)N)SC(=C2)S(=O)C
Outline: as §1

[13] = compound: CN1CCC(CNc2ccc3ncc(-c4cccc(OC(F)(F)F)c4)n3n2)CC1
Outline: as §1

UniProt Q9H000, sequence (Q9H000 whole entry, looked up): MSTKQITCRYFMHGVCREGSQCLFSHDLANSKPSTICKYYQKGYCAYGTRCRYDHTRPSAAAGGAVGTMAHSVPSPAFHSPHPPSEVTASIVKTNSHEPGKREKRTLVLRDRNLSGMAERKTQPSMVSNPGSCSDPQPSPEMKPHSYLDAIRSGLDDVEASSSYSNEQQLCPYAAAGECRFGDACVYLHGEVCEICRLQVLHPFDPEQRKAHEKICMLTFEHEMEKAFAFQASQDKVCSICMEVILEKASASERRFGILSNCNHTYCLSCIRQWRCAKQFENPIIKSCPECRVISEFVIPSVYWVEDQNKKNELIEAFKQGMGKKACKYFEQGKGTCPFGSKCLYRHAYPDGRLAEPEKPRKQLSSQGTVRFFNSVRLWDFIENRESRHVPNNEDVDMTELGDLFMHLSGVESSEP
UniProt Q96MF7, sequence (Q96MF7 whole entry, looked up): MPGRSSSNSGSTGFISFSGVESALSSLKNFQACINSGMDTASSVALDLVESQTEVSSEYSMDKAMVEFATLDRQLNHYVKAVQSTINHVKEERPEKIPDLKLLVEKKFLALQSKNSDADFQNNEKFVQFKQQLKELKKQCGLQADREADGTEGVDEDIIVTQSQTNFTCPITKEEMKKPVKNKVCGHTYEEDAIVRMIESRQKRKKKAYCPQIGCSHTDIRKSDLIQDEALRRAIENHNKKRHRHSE
UniProt P55209, sequence (P55209 whole entry, looked up): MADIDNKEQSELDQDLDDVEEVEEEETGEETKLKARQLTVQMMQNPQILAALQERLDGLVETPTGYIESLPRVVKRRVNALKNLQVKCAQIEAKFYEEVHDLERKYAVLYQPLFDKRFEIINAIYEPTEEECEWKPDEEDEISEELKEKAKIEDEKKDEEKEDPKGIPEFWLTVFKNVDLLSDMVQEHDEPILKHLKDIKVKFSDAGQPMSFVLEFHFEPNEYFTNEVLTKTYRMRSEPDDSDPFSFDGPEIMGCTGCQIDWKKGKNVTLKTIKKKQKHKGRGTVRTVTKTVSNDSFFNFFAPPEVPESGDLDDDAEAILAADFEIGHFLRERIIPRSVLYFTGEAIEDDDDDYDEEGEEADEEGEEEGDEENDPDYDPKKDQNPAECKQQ
UniProt Q9BWT6, sequence (Q9BWT6 whole entry, looked up): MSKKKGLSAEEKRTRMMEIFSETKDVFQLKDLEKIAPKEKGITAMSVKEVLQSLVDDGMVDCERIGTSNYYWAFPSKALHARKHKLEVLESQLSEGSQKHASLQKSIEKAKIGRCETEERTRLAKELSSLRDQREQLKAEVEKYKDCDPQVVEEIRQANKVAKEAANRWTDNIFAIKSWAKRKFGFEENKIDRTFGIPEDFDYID
UniProt Q96D46, sequence (Q96D46 whole entry, looked up): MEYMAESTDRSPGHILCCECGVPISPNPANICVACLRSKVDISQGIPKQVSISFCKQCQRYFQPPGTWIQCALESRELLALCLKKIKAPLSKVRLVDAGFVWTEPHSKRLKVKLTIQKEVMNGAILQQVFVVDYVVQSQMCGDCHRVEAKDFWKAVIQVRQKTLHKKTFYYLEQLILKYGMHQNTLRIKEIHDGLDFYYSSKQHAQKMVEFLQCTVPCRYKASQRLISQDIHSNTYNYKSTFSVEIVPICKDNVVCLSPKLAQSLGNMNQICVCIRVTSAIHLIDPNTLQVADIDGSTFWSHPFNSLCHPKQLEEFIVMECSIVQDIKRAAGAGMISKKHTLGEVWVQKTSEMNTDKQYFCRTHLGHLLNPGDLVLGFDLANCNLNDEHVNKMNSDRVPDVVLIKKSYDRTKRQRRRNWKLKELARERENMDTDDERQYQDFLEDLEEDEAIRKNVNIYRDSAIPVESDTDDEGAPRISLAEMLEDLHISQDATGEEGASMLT
UniProt Q13952, sequence (Q13952 whole entry, looked up): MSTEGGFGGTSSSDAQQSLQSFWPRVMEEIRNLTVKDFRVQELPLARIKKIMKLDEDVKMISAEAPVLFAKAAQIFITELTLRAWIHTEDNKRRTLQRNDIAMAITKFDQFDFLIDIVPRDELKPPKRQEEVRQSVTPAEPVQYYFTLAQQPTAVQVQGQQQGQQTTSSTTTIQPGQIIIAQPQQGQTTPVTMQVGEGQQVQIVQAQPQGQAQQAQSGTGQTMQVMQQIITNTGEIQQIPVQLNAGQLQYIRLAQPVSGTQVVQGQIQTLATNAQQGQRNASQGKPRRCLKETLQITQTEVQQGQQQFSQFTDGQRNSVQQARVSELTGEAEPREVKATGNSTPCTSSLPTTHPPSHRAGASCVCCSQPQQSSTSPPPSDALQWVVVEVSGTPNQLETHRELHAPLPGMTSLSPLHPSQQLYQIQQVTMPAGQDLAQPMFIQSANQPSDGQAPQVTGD
UniProt Q86WQ0, sequence (Q86WQ0 whole entry, looked up): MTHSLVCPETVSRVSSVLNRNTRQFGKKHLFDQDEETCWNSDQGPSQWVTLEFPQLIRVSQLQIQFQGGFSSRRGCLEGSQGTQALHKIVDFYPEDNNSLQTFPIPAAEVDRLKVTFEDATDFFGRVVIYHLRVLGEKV
UniProt Q9NR45, sequence (Q9NR45 whole entry, looked up): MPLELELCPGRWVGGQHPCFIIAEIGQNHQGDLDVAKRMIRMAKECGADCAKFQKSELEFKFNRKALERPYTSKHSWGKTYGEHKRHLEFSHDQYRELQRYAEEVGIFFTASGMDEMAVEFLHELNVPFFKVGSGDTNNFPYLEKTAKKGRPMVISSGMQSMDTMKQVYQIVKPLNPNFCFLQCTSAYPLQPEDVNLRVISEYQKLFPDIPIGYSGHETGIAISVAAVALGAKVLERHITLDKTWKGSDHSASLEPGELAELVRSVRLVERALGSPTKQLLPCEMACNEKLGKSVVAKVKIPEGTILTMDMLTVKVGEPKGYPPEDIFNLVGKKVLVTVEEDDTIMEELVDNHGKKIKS
UniProt Q00013, sequence (Q00013 whole entry, looked up): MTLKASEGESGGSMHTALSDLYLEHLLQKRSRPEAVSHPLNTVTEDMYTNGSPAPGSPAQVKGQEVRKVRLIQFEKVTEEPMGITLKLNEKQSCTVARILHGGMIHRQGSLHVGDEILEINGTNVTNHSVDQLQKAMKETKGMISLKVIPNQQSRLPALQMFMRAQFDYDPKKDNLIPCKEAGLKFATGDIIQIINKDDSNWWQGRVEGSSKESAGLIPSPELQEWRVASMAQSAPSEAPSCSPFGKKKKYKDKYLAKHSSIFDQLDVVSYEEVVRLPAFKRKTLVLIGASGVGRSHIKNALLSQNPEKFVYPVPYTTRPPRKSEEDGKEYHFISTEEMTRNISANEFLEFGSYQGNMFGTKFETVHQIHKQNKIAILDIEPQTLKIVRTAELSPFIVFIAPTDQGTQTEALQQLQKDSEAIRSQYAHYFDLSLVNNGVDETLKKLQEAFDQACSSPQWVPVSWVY
UniProt Q8WX92, sequence (Q8WX92 whole entry, looked up): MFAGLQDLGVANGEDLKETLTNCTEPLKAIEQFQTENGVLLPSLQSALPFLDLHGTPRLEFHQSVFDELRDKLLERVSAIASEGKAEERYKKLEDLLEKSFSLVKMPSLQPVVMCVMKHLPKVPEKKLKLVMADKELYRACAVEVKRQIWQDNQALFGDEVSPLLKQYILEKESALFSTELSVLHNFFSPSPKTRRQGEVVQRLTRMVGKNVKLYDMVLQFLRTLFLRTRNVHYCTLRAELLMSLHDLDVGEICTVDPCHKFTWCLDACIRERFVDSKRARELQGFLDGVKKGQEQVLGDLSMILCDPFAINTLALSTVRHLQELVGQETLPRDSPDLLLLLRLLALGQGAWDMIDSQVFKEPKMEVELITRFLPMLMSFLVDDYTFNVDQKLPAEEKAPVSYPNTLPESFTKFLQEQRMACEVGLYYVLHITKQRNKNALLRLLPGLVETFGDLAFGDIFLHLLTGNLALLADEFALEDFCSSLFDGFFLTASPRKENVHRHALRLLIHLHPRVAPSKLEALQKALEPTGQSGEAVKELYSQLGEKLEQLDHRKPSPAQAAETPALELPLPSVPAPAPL
UniProt Q8N543, sequence (Q8N543 whole entry, looked up): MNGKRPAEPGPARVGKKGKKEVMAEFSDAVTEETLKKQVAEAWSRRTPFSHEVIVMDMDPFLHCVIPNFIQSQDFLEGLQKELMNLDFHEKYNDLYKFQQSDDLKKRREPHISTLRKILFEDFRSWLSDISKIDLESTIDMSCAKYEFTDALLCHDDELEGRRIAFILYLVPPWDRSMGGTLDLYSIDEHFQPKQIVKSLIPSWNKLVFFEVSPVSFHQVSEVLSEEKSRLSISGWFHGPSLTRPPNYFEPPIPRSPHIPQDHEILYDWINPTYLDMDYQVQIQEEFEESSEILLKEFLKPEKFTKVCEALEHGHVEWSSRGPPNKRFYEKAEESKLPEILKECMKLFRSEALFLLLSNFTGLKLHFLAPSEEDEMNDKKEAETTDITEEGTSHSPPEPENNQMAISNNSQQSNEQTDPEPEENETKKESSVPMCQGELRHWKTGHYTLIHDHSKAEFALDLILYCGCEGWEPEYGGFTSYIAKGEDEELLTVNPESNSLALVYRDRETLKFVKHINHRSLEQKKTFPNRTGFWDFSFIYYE
UniProt Q8N6M0, sequence (Q8N6M0 whole entry, looked up): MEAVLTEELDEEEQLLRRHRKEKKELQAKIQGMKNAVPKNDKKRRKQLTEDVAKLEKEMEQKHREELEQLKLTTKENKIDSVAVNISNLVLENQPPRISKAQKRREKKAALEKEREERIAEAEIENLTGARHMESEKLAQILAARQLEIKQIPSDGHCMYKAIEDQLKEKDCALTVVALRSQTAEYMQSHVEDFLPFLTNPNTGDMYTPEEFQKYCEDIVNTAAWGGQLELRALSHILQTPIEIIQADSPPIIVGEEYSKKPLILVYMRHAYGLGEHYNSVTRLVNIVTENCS

Target	log2 fold change [1]	log2 fold change [2]	log2 fold change [3]	log2 fold change [4]	log2 fold change (Nexturastat A)	log2 fold change (vemurafenib)	log2 fold change [5]	log2 fold change [6]	log2 fold change (givinostat)	log2 fold change (barasertib)	log2 fold change [7]	log2 fold change (volasertib)	log2 fold change [8]	log2 fold change (epoxomicin)	log2 fold change [9]	log2 fold change [10]	log2 fold change [11]	log2 fold change (rosiglitazone)	log2 fold change [12]	log2 fold change [13]
NMD3 (UniProt Q96D46)	0.03	-0.061	-0.009	0.067	-0.079	0.077	0.03	-0.004	-0.024	0.015	0.103	0.151	-0.009	0.042	-0.029	-0.163	0.04	0.064	-0.138	0.114
MND1 (UniProt Q9BWT6)	0.034	0.021	0	0.025	-0.043	-0.016	-0.024	-0.091	0.048	-0.032	-0.081	-0.175	-0.036	0.049	0.045	-0.076	-0.015	-0.008	0.04	-0.468 (active)
NAP1L1 (UniProt P55209)	0.042	0.005	-0.002	0.035	-0.003	0.04	0.011	0.028	-0.08	0.061	-0.112	-0.237 (active)	0.005	0.048	0.007	-0.008	0.013	0.014	0.003	-0.038
MRPS18B (UniProt Q9Y676)	-0.036	-0.165	-0.08	0.009	0.031	-0.074	0	-0.081	0.075	-0.017	0.028	-0.039	0.09	0.042	-0.075	-0.021	0.041	-0.069	-0.01	-0.087
NR2C2AP isoform 2 (UniProt Q86WQ0)	-0.053	-0.068	-0.007	0.082	-0.101	-0.026	0.066	-0.085	-0.035	-0.002	-0.108	-0.061	-0.018	0.023	-0.055	0.018	0	0.039	-0.223	-0.152
MKRN2 (UniProt Q9H000)	0.147	0.059	-0.002	0.086	0.091	0.095	0.035	-0.045	0.083	-0.098	-0.08	-0.633 (active)	0.106	-0.068	-0.064	0.193	0.126	0.063	0.152	0.082
NSMCE2 (UniProt Q96MF7)	0.019	-0.052	0.006	0.056	0.064	-0.007	0.021	0.018	-0.076	0.078	0.072	-0.032	-0.003	-0.089	0.025	0.079	-0.007	0.119	0.059	0.397 (active)
NANS (UniProt Q9NR45)	0.063	-0.02	0.035	0.007	-0.196	-0.001	0.026	0.007	-0.025	0.01	0.015	-0.013	0.032	0.016	0.04	-0.041	0.009	0.032	-0.434 (active)	0.034
OTUD6B (UniProt Q8N6M0)	0.045	-0.002	0.124	0.007	0.044	0.035	0.14	0.084	-0.02	0.096	-0.163	-0.435 (active)	0.036	0.094	-0.032	-0.055	0.066	0.09	-0.019	-0.137
OGFOD1 (UniProt Q8N543)	-0.013	-0.01	0.013	0.033	-0.061	-0.01	-0.006	0.006	-0.112	0.009	0.049	0.038	-0.025	0.042	0.007	-0.013	-0.022	0.059	-0.022	-0.051
MPP1 (UniProt Q00013)	0.117	-0.052	0.043	0.025	0.002	0.029	0.04	0.053	0.062	0.034	-0.039	-0.112	0.063	0.058	-0.025	-0.051	0.011	0.051	0.043	-0.256 (active)
MRPS12 (UniProt O15235)	-0.034	-0.094	0.054	-0.069	0.201	-0.146	0.032	-0.002	0.077	-0.054	-0.043	-0.024	0.077	-0.001	-0.04	-0.072	-0.103	0.063	0.091	-0.014
NFYC (UniProt Q13952)	0.005	0.011	-0.061	0.019	-0.087	-0.006	-0.001	-0.031	0.001	0.028	0.012	0.015	-0.021	-0.001	0.006	-0.015	0.041	0.059	-0.063	0
OGFR (UniProt Q9NZT2)	-0.023	0.018	-0.022	0.035	0.057	0.075	0.002	0.01	-0.02	0.125	0.026	-0.103	0.167	-0.076	0.018	-0.041	0.142	0.007	-0.027	-0.134
NELFB isoform 2 (UniProt Q8WX92)	-0.026	-0.062	0.035	0.05	-0.032	0.06	0.08	-0.007	0.069	0.046	-0.176	-0.68 (active)	0.118	0.072	-0.057	-0.012	0.068	0.041	-0.02	-0.116
